The record followed here is PubChem BioAssay (NCATS).

Assay [1] is described as follows: Immunotoxin (HA22) sensitization/mitigation study. Vehicle arm (PBS) (AID 1159510).
The nature of assay [2]: Immunotoxin (SS1P) sensitization/mitigation study. Vehicle arm (DMEM) (AID 1159513).

Where “and” joins values, the source holds several entries; their conditions need not be identical. Identical values can stand only once. Calls of active or inactive are those of the source. No rule for the calls is given here.
Potency is read from the fitted curve at half-maximal effect.

For `COc1c(C)cnc(Cn2cnc3c(Cl)nc(N)nc32)c1C`, the Potency in assay [1] is 0.0187 µM (active); in assay [2] it was 0.0105 µM (active). Taken in the same sequence, the figures for `Cc1n[nH]c(C)c1Cc1sc2c(c1C(=O)N1C[C@H](O)CO1)c(=O)n(C)c(=O)n2CC(C)C` were 0.0019 µM (active) and “inactive”. On to `COc1cc(C)c(Sc2cnc(NC(=O)c3ccc(CNC(C)C(C)(C)C)cc3)s2)cc1C(=O)N1CCN(C(C)=O)CC1` (stereo unspecified), for which the Potency in assay [1] was 14.8 µM (active). In the case of `O=C(O)CCc1ccc(NCc2cccc(Oc3ccccc3)c2)cc1`, the Potency result in assay [1] and in assay [2] was “inactive” each time.

On to `Cc1cc([C@@H](C)Nc2ccccc2C(=O)O)c2nc(N3CCOCC3)cc(=O)n2c1`, for which the Potency was 14.8 µM (active) in assay [1] and 20.9 µM (active) in assay [2]. Taken in the same sequence, the figures for `CCCCc1ccc(NS(=O)(=O)c2ccc(C)c(C(=O)N3CCN(c4cccc(C)c4C)CC3)c2)cc1` were 20.9 µM (active) and 23.5 µM (active). The corresponding values for `C=CCn1c(=O)c2cnc(Nc3ccc(N4CCN(C)CC4)cc3)nc2n1-c1cccc(C(C)(C)O)n1` are 0.187 µM (active) and 0.166 µM (active). Taken in the same sequence, the figures for `Cc1ccc(C(=O)Nc2cccc(C(F)(F)F)c2)cc1-c1ccc2nc(NCCN3CCOCC3)ncc2c1` were 14.8 µM (active) and 13.2 µM (active).

As for `CC(C)C[C@H](NC(=O)[C@@H](O)[C@H](N)Cc1ccccc1)C(=O)O`, in assay [1], the Potency result is “inactive”. Consider `COC(=O)[C@]12CCC(C)(C)C[C@@H]1[C@@H]1C(=O)C=C3[C@@]4(C)C=C(C#N)C(=O)C(C)(C)[C@@H]4CC[C@@]3(C)[C@]1(C)CC2`, for which the Potency in assay [1] is 0.526 µM (active); in assay [2], 0.833 µM (active). As for `Cc1cc(Nc2cc(N3CCN(C)CC3)nc(C=Cc3ccccc3)n2)n[nH]1`, the figures for the Potency in assay [1] and in assay [2] were 1.32 µM (active) and 0.833 µM (active), respectively.

Turning to `COc1cc2c(Oc3ccc4[nH]c(C)cc4c3F)ncnc2cc1OCCCN1CCCC1`, the Potency in assay [1] is 13.2 µM (active). On the same count and under the same terms, in the case of `N#Cc1ccc(COC[C@H]2O[C@@H](n3c(NCc4ccc(Cl)c(Cl)c4)nc4c(N)ncnc43)[C@@H](O)[C@@H]2O)cc1` it was 23.5 µM (active).

Regarding `O=C(C1CC1)N1CC[C@@H](Cn2c(-c3ccc(-c4ccc5occc5c4)cc3)nc3cnccc32)C1`, the Potency is 20.9 µM (active) in assay [1] and 16.6 µM (active) in assay [2].

Regarding `COCC(=O)NCC=Cc1ccc2ncnc(Nc3ccc(Oc4ccc(C)nc4)c(C)c3)c2c1`, the Potency in assay [1] is 23.5 µM (active); in assay [2] it was 18.7 µM (active).

As to `C[C@]1(CO)CN(c2cc(C(=O)Nc3ccc4c(c3)-c3c(c(C(N)=O)nn3-c3ccc(F)cc3)CC4)c(Cl)cn2)C[C@@]1(C)CO`, the Potency is 3.32 µM (active) in assay [1] and 16.6 µM (active) in assay [2].

`COc1cc(Nc2ncc(F)c(Nc3ccc4c(n3)NC(=O)C(C)(C)O4)n2)cc(OC)c1OC`: the Potency is 18.7 µM (active) in assay [1] and 16.6 µM (active) in assay [2]. In the case of `CC1(C)CCC(c2ccc(Cl)cc2)=C(CN2CCN(c3ccc(C(=O)NS(=O)(=O)c4ccc(N[C@H](CCN5CCOCC5)CSc5ccccc5)c(S(=O)(=O)C(F)(F)F)c4)cc3)CC2)C1`, the Potency in assay [1] was 0.332 µM (active). As to `CC(C)(C)c1cnc(CSc2cnc(NC(=O)C3CCNCC3)s2)o1`, the Potency was 0.0332 µM (active) in assay [1] and 0.0526 µM (active) in assay [2]. With `CCN(CCCO)CCCOc1ccc2c(Nc3cc(CC(=O)Nc4cccc(F)c4)[nH]n3)ncnc2c1`, the Potency in assay [1] was 18.7 µM (active). Regarding `Cc1ccc(S(=O)(=O)Nc2cc(Cl)ccc2C(=O)Nc2nc(-c3ccccc3)cs2)cc1`, the Potency is 5.9 µM (active) in assay [1] and 2.09 µM (active) in assay [2].

As for `C[C@@H](O[C@H]1OCCN(Cc2n[nH]c(=O)[nH]2)[C@@H]1c1ccc(F)cc1)c1cc(C(F)(F)F)cc(C(F)(F)F)c1`, the Potency in assay [1] is 14.8 µM (active); in assay [2], 18.7 µM (active).

Consider `O=C(NC1CCNCC1)c1[nH]ncc1NC(=O)c1c(Cl)cccc1Cl`, for which the Potency in assay [1] was 37.2 nM (active) and 105 nM (active); in assay [2], 29.6 nM (active) and 83.3 nM (active). For the compound `COc1ccc2c(c1)CC[C@@H](CN(C)CC(=O)O)[C@H]2c1ccccc1`, the Potency result in assay [1] and in assay [2] was “inactive” each time. For `C[C@@H]1CCN(C(=O)CC#N)C[C@@H]1N(C)c1ncnc2[nH]ccc12`, the Potency entry in assay [1] and in assay [2] was “inactive” throughout.

`COc1cc2ncnc(Nc3ccc(F)c(Cl)c3)c2cc1NC(=O)C=CCN1CCCCC1`: the values for the Potency in assay [1] and in assay [2] were 9.35 µM (active) and 18.7 µM (active), respectively.

For the compound `CCCCCCCc1ccc(CCc2cccc(O)c2C(=O)O)cc1`, the Potency in assay [1] was 23.5 µM (active); in assay [2] it was 18.7 µM (active). Taken in the same sequence, the figures for `COc1ccc(OC)c(-c2nnc3ccc(-c4ccc(OC)c(O[C@@H]5CCOC5)c4)nn23)c1` were 8.33 µM (active) and 8.33 µM (active). Take `CN(C)CC=CC(=O)Nc1cc2c(Nc3ccc(F)c(Cl)c3)ncnc2cc1O[C@H]1CCOC1`: the results for the Potency in assay [1] and in assay [2] were 1.48 µM (active) and 6.62 µM (active), respectively. Take `CN1CCC(CNc2ccc3ncc(-c4cccc(OC(F)(F)F)c4)n3n2)CC1`: the Potency is 20.9 µM (active) in assay [1] and 16.6 µM (active) in assay [2].

Regarding `O=c1[nH]c(-c2ccc(C(F)(F)F)cc2)nc2c1CSCC2`, the Potency result in assay [1] and in assay [2] was “inactive” throughout.

Regarding `CC(=O)Nc1sc2c(c1-c1nc3ccccc3s1)CNC2`, the values for the Potency in assay [1] and in assay [2] were 16.6 µM (active) and 23.5 µM (active), respectively. Consider `C[C@]12CC[C@H](O)CC1=CC[C@@H]1[C@H]2CC[C@]2(C)C(c3cccnc3)=CC[C@H]12`, for which the Potency in assay [1] was 1.87 µM (active). Take `CCC1(O)CC2CN(CCc3c([nH]c4ccccc34)[C@@](C(=O)OC)(c3cc4c(cc3OC)N(C=O)[C@H]3[C@](O)(C(=O)OC)[C@H](OC(C)=O)[C@]5(CC)C=CCN6CC[C@]43[C@@H]65)C2)C1` (stereo partly specified): the results for the Potency in assay [1] and in assay [2] were 0.0017 µM (active) and 0.0033 µM (active), respectively.
